Assay results taken from PubChem BioAssay AID1508600 (Functional Genomics Laboratory (NCATS/FGL), 2020).
The whole screen tested about 53,000 sequences, of which about 3,700 (7%) were called active. The sample as a whole holds a higher share of actives than the screen did. Values without a mark were called inactive.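 The calls were made as follows: active = gene knockdowns whose robust z-score for IL-1 alpha signal is at least 2 or at most -2, so actives lie on both sides; inactive = the rest.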

Assay: Components of the Cytosolic LPS Sensing Pathway: Gene Identification via Genome-wide siRNA Screen;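 also: robust z of the log signal after scaling to non-targeting control siRNA wells of the plate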
Settings: RAW264.7 macrophages, IL-1a HTRF, actives lie on both sides, screened at 100 nM (by protocol), cells primed 5 h with Pam3CSK4 first
Procedure, shortened: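 Mouse macrophage line RAW264.7 is transfected with siRNA (100 nM final), grown 48h, primed with TLR ligand Pam3CSK4 5 h and given intracellular LipidA 24 h. IL-1a in supernatant is read by HTRF and viability by luminescence.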

For ACUUCGUAAAAGAGCACAATT against Platr25, which z-score is on record?
The z-score was 1.02.

With GGCUCUCUGGAGAAUCAUGTT against Slc25a28 as the sequence, how does the z-score read?
Its z-score is 0.0751.

For GGUAAAUUCAACUGGAAGGTT against Lyar, which z-score is on record?
The z-score was 0.194.

With GGUGAAGAGUUCAAACAUCTT against Atp9a as the sequence, how does the z-score read?
Its z-score is 1.29.

With GGUGAAGGUGAACAAGGACTT against Myh9 as the sequence, how does the z-score read?
The z-score was 2.92 (active).

Which z-score does the source give for GGGUAUUUUCACUGAAAGUTT against Ltbp3 here?
Its z-score is 0.431.

For GGAAAUCGAAUGAAUAACCTT against Klf12, which z-score is on record?
The z-score was 3.45 (active).

With CGAUAUGAAGCGAAAUAUCTT against Pmpca as the sequence, how does the z-score read?
Its z-score is 0.528.

With GGAAAGAGUCAUGGAAAUATT against Supt16 as the sequence, how does the z-score read?
Its z-score is 0.55.

Which z-score does the source give for GGUCUUCAACAACAUUAUCTT against Hid1 here?
The z-score was 1.

For GGCAAACAUGAAGAGAAGCTT against Hspb8, which z-score is on record?
Its z-score is 0.0665.

For GGAAUAUCAGAAUACCAUCTT against Cnpy4, which z-score is on record?
The z-score was 0.89.

With GCCGUACGAAAAAUAAGCATT against Rps7 as the sequence, how does the z-score read?
Its z-score is -0.402.

With GGAAAGAUUUAUUUUGACGTT against Vnn3 as the sequence, how does the z-score read?
The z-score was 0.286.

For GGGAUGAUUCAAUGGAUAATT against Tbx22, which z-score is on record?
The z-score was 0.789.

For GGAUAAAAUUGAGUCUAUGTT against Was, which z-score is on record?
The z-score was 1.81.

Which z-score does the source give for GGAAGAUGCCAUCUUACACTT against Borcs7 here?
The z-score was 2.5 (active).

For GGUAUACACAUGAAAACCATT against Ccdc137, which z-score is on record?
The z-score was -0.548.

For GGUUUUUCAGUGACACAUGTT against Vmn1r192, which z-score is on record?
Its z-score is 2.26 (active).

For GGUUUGAAAUAUUGUGGAUTT against Spdye4b, which z-score is on record?
The z-score was -1.23.

Which z-score does the source give for CCAUGAGGAUGAUUACCUATT against Cnga2 here?
Its z-score is -0.947.

For CCAUACAAGAGUGACAGUUTT against Olfr810, which z-score is on record?
Its z-score is -0.736.

With GGAGUACAUGGUGAUGUUGTT against Prss43 as the sequence, how does the z-score read?
Its z-score is -2.6 (active).

For UGCUGGUAGACCUAGUAGCTT against Olfr1137, which z-score is on record?
Its z-score is -2.1 (active).

For GGAGCCCAGGAAGAUGACATT against Cyp2c54, which z-score is on record?
Its z-score is -3.15 (active).

Which z-score does the source give for CCGAAGGAUUGAAGAGCCUTT against Trnt1 here?
The z-score was 0.746.

With GGUCUAAGUCUGAAUGGCCTT against Agrp as the sequence, how does the z-score read?
The z-score was 0.539.

Which z-score does the source give for GGGCUACAGCAUGUAUGAGTT against Zc3h4 here?
Its z-score is 0.814.

For GGCUUUGGUCAAGGAGAAGTT against Pias4, which z-score is on record?
Its z-score is -1.32.

For GGAAGGACUGUCAAAUGGCTT against Med11, which z-score is on record?
Its z-score is -0.171.

With GCCUGUCUGCCUUUGCUUCTT against H4c9 as the sequence, how does the z-score read?
Its z-score is 2.47 (active).

With GGAAGAAAAGGCUUCUCUUTT against Ube3c as the sequence, how does the z-score read?
The z-score was -0.00788.

With GGUGAAAGUACUGAGGAAGTT against Rlim as the sequence, how does the z-score read?
The z-score was 2.45 (active).

With GGCAUGCCUGUUGCUAUGATT against Cyp3a44 as the sequence, how does the z-score read?
The z-score was 0.182.

For GGGAAGCCUUUCUUGUCAGTT against Vmn1r40, which z-score is on record?
The z-score was -0.847.

With GGUUGUAAGGAACUCUUGGTT against Slc22a29 as the sequence, how does the z-score read?
The z-score was -0.628.

For GGGCUAAUAUACAGAAAUATT against Rrm2b, which z-score is on record?
The z-score was -0.126.

With GCUUGGCUUCAGCAUAUGCTT against Phox2b as the sequence, how does the z-score read?
The z-score was -0.867.

With GCUGAACCAAACCCAAAUGTT against Snph as the sequence, how does the z-score read?
The z-score was 0.00664.

With GGGAACUGCACAAUACAAATT against Ccdc122 as the sequence, how does the z-score read?
The z-score was 1.91.

With GCAGACUAAAAUCACGACATT against Ednra as the sequence, how does the z-score read?
Its z-score is 2.62 (active).

For GCUUCACUCCACCUUUCAGTT against Prkcg, which z-score is on record?
The z-score was 0.767.

For GGAGAAGAGGACAGAAGCCTT against Akt1s1, which z-score is on record?
Its z-score is 0.757.

For GGGCUUUGUGCCCAACAUGTT against Rtcb, which z-score is on record?
The z-score was 0.278.

For GCUCCAUUAUGCCAGACUATT against Madcam1, which z-score is on record?
The z-score was 0.8.

Which z-score does the source give for GCAUAAAGCAGUCAUGCUUTT against Gskip here?
Its z-score is -0.989.

With GGAAGAUAAAUCACAAUCATT against Cdc37l1 as the sequence, how does the z-score read?
The z-score was 0.051.

With GGGAGAGAACGUGUUCUUCTT against P2rx6 as the sequence, how does the z-score read?
The z-score was -0.477.

Which z-score does the source give for CCUCUUAUUCAGAAUGUCCTT against Bnc2 here?
The z-score was 0.451.

With CCACAAAACUAAGACACCUTT against P2ry6 as the sequence, how does the z-score read?
The z-score was 0.587.

With GCGAAGAGUGAUUGAUCCATT against Myh1 as the sequence, how does the z-score read?
Its z-score is -0.773.

With GGUCCCUAGCACUAUUUUUTT against Hes6 as the sequence, how does the z-score read?
The z-score was 1.04.

Which z-score does the source give for GCAUUCAUGUGCUCUGCCCTT against Ifitm6 here?
Its z-score is -0.952.

For CCGGAGUAACUCUCUAACATT against Apbb3, which z-score is on record?
The z-score was -0.291.

Which z-score does the source give for GCCAAUGAAAACCUUUUGCTT against Parp9 here?
Its z-score is -0.736.

With GGCAUGGAGAGAAGAAAAGTT against Rassf7 as the sequence, how does the z-score read?
Its z-score is -0.433.

For GCAGUUAUAUGCUCAAGAUTT against Pik3r3, which z-score is on record?
Its z-score is 0.0211.

For GGAACAGAGCCUUUCUCAGTT against Rnf183, which z-score is on record?
Its z-score is -0.153.

Which z-score does the source give for CGACAGAGGAAGGUAUUGGTT against Gcsh here?
Its z-score is -2.95 (active).

With CGAUACCCAACUGUUGAAATT against Ap5m1 as the sequence, how does the z-score read?
The z-score was 1.12.

For GCGGAAACUCUCGAAAGUGTT against Dhx34, which z-score is on record?
The z-score was -1.52.

With GGCACUUCUUUCCAAGACGTT against Gbp7 as the sequence, how does the z-score read?
Its z-score is -0.373.

Which z-score does the source give for GCAUACCUAUUCACGUACGTT against Slc7a4 here?
Its z-score is -0.475.

With GCUUCUGUCAUAAUGAUAUTT against Pramel6 as the sequence, how does the z-score read?
The z-score was -2.33 (active).

With GGCCUGUAUUCUGCUCUGUTT against Olfr341 as the sequence, how does the z-score read?
The z-score was 0.0576.

For GCGUAUUUUAUGGAUGAAATT against Nfkbiz, which z-score is on record?
Its z-score is -2.42 (active).

With GCCUCACUUGAUGAAAUGGTT against Sccpdh as the sequence, how does the z-score read?
Its z-score is -2.13 (active).

With GCUCCACCGAGAAAUUACUTT against Magt1 as the sequence, how does the z-score read?
The z-score was 1.63.

With CCACCAUUUACUGAGUUUATT against Scn2b as the sequence, how does the z-score read?
Its z-score is -0.324.
